Results on 30 compounds are retold here after the supplement of paper PMC9492666.

Structures can show the parent of a compound that is named as a salt.
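Note: viability read by CCK-8 kit in 96-well plates, part of a combination screen pairing lipid-metabolism-targeting compounds with erastin.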

The test system of the assay is HCC1937. Nature of the assay: relative cell viability, compound + erastin, vs DMSO (fraction of DMSO control); higher = less growth inhibition. The conditions noted are these: 72 h.
As to `CCCCCCCCCCCCC/C=C/[C@@H](O)[C@@H](N)CO` + CCOc1ccccc1-n1c(C(C)N2CCN(C(=O)COc3ccc(Cl)cc3)CC2)nc2ccccc2c1=O [erastin], the relative cell viability amounted to 0.248.

As to `OC[C@H]1O[C@@H](Oc2cc(O)cc(/C=C/c3ccc(O)cc3)c2)[C@H](O)[C@@H](O)[C@@H]1O` [Polydatin] + CCOc1ccccc1-n1c(C(C)N2CCN(C(=O)COc3ccc(Cl)cc3)CC2)nc2ccccc2c1=O [erastin], the relative cell viability amounted to 0.78.

Regarding `O=C(O)/C=C/c1ccc(O)c(O)c1` [Caffeic Acid] + CCOc1ccccc1-n1c(C(C)N2CCN(C(=O)COc3ccc(Cl)cc3)CC2)nc2ccccc2c1=O [erastin], the relative cell viability was determined as 0.777.

Consider `O=C1c2cccc(O)c2C(=O)c2c(O)cccc21` [Antrapurol] + CCOc1ccccc1-n1c(C(C)N2CCN(C(=O)COc3ccc(Cl)cc3)CC2)nc2ccccc2c1=O [erastin], for which the relative cell viability was 0.735.

Consider `O=C(O)CCn1c2c(c3ccccc31)C[C@H](NS(=O)(=O)c1ccc(F)cc1)CC2` [Ramatroban] + CCOc1ccccc1-n1c(C(C)N2CCN(C(=O)COc3ccc(Cl)cc3)CC2)nc2ccccc2c1=O [erastin], for which the relative cell viability worked out at 0.494.

Regarding `O=c1c(-c2ccc(O)cc2)coc2cc(O)ccc12` [Daidzein] + CCOc1ccccc1-n1c(C(C)N2CCN(C(=O)COc3ccc(Cl)cc3)CC2)nc2ccccc2c1=O [erastin], the relative cell viability amounted to 0.827.

Turning to `Cc1ccc(/C=C2\SC(=S)N(CCCCCC(=O)Nc3ccc(C(=O)O)c(O)c3)C2=O)cc1` + CCOc1ccccc1-n1c(C(C)N2CCN(C(=O)COc3ccc(Cl)cc3)CC2)nc2ccccc2c1=O [erastin], the relative cell viability came out at 0.715.

In the case of `COc1ccc(-c2coc3cc(O)cc(O)c3c2=O)cc1` [Biochanin A] + CCOc1ccccc1-n1c(C(C)N2CCN(C(=O)COc3ccc(Cl)cc3)CC2)nc2ccccc2c1=O [erastin], the relative cell viability was 0.589.

`O=C(ON1C(=O)CCC1=O)N1CCN(C(c2ccc(Cl)cc2)c2ccc(Cl)cc2)CC1` [Cravatt Reagent] + CCOc1ccccc1-n1c(C(C)N2CCN(C(=O)COc3ccc(Cl)cc3)CC2)nc2ccccc2c1=O [erastin]: the relative cell viability was determined as 0.886.

`CN(C)C(=N)NC(=N)N` [Metformin] + CCOc1ccccc1-n1c(C(C)N2CCN(C(=O)COc3ccc(Cl)cc3)CC2)nc2ccccc2c1=O [erastin]: the relative cell viability is 0.63.

With `CC(C)=CCC(O)C1=CC(=O)c2c(O)ccc(O)c2C1=O` (single isomer, unassigned; (+)) [(+)-Shikonin] + CCOc1ccccc1-n1c(C(C)N2CCN(C(=O)COc3ccc(Cl)cc3)CC2)nc2ccccc2c1=O [erastin], the relative cell viability stood at 0.159.

Consider `Cc1cc(C)c(S(=O)(=O)N(CCc2cccc(Br)c2)Cc2ccc(-c3cccc(S(C)(=O)=O)c3)cc2)c(C)c1` + CCOc1ccccc1-n1c(C(C)N2CCN(C(=O)COc3ccc(Cl)cc3)CC2)nc2ccccc2c1=O [erastin], for which the relative cell viability turned out to be 0.537.

With `Nc1ccc(O)c(C(=O)O)c1` [Mesalamine] + CCOc1ccccc1-n1c(C(C)N2CCN(C(=O)COc3ccc(Cl)cc3)CC2)nc2ccccc2c1=O [erastin], the relative cell viability was 0.772.

With `O=C(Nc1ccc(C(O)(C(F)(F)F)C(F)(F)F)cc1)c1ccc(C(F)(F)F)cc1` + CCOc1ccccc1-n1c(C(C)N2CCN(C(=O)COc3ccc(Cl)cc3)CC2)nc2ccccc2c1=O [erastin], the relative cell viability came to 0.366.

For the compound `CC[C@@H]1/C=C(\C)C[C@H](C)C[C@H](OC)[C@H]2O[C@@](O)(C(=O)C(=O)N3CCCC[C@H]3C(=O)O[C@H](/C(C)=C/[C@@H]3CC[C@@H](O)[C@H](OC)C3)[C@H](C)[C@@H](O)CC1=O)[C@H](C)C[C@@H]2OC` [Ascomycin] + CCOc1ccccc1-n1c(C(C)N2CCN(C(=O)COc3ccc(Cl)cc3)CC2)nc2ccccc2c1=O [erastin], the relative cell viability came out at 0.086.

As to `Cc1cc(=O)oc2c(O)c(O)ccc12` [7,8-Dihydroxy-4-methylcoumarin] + CCOc1ccccc1-n1c(C(C)N2CCN(C(=O)COc3ccc(Cl)cc3)CC2)nc2ccccc2c1=O [erastin], the relative cell viability came out at 0.489.

Consider `Cn1c2cc([S+](C)[O-])sc2c2cnn(Cc3cccc(N)c3)c(=O)c21` (stereo not given) + CCOc1ccccc1-n1c(C(C)N2CCN(C(=O)COc3ccc(Cl)cc3)CC2)nc2ccccc2c1=O [erastin], for which the relative cell viability turned out to be 0.61.

As to `COC(=O)CN(c1ccc(CN(c2ccc(OCc3ccc(C)cc3)c(C(=O)OC)c2)S(=O)(=O)Cc2ccccc2)cc1)S(C)(=O)=O` + CCOc1ccccc1-n1c(C(C)N2CCN(C(=O)COc3ccc(Cl)cc3)CC2)nc2ccccc2c1=O [erastin], the relative cell viability came out at 0.624.

Regarding `Cc1c(C)c2c(c(C)c1O)CCC(C)(COc1ccc(CC3SC(=O)NC3=O)cc1)O2` (stereo not given) [Troglitazone] + CCOc1ccccc1-n1c(C(C)N2CCN(C(=O)COc3ccc(Cl)cc3)CC2)nc2ccccc2c1=O [erastin], the relative cell viability was 0.641.

Consider `CC(C)CCC[C@@H](C)[C@H]1CC[C@H]2[C@@H]3CCC4=CC(=NO)CC[C@]4(C)[C@H]3CC[C@]12C` [Olesoxime] + CCOc1ccccc1-n1c(C(C)N2CCN(C(=O)COc3ccc(Cl)cc3)CC2)nc2ccccc2c1=O [erastin], for which the relative cell viability worked out at 0.673.

For `NC(CO)C(=O)O` (racemic) [DL-Serine] + CCOc1ccccc1-n1c(C(C)N2CCN(C(=O)COc3ccc(Cl)cc3)CC2)nc2ccccc2c1=O [erastin], the relative cell viability came to 0.667.

On to `Nc1ccc(C(=O)O)c(O)c1` [Aminopar] + CCOc1ccccc1-n1c(C(C)N2CCN(C(=O)COc3ccc(Cl)cc3)CC2)nc2ccccc2c1=O [erastin], for which the relative cell viability came to 0.773.

Regarding `O=C(Nc1cccnn1)N1CCC(=Cc2cccc(Oc3ccc(C(F)(F)F)cn3)c2)CC1` + CCOc1ccccc1-n1c(C(C)N2CCN(C(=O)COc3ccc(Cl)cc3)CC2)nc2ccccc2c1=O [erastin], the relative cell viability turned out to be 0.667.

On to `Cc1c(C(=O)NN2CCCCC2)nn(-c2ccc(Cl)cc2Cl)c1-c1ccc(Cl)cc1` [Rimonabant] + CCOc1ccccc1-n1c(C(C)N2CCN(C(=O)COc3ccc(Cl)cc3)CC2)nc2ccccc2c1=O [erastin], for which the relative cell viability was 0.581.

Regarding `COP(=O)(OC)OC(c1ccc(Cl)cc1)P(=O)(OC)OC` (stereo not given) [Mifobate] + CCOc1ccccc1-n1c(C(C)N2CCN(C(=O)COc3ccc(Cl)cc3)CC2)nc2ccccc2c1=O [erastin], the relative cell viability turned out to be 0.875.

Consider `NC(N)=N/N=C/c1cccc(Cl)c1Cl` [Raphin1 acetate] + CCOc1ccccc1-n1c(C(C)N2CCN(C(=O)COc3ccc(Cl)cc3)CC2)nc2ccccc2c1=O [erastin], for which the relative cell viability was 0.718.

In the case of `COc1ccc2[nH]cc(CCNC(C)=O)c2c1` [Melatonine] + CCOc1ccccc1-n1c(C(C)N2CCN(C(=O)COc3ccc(Cl)cc3)CC2)nc2ccccc2c1=O [erastin], the relative cell viability turned out to be 0.585.

As for `C=C1C[C@]2(O)O[C@@]3(CC2=C(C)C)[C@@H](C)CC[C@@H]13` [Isocurcumenol] + CCOc1ccccc1-n1c(C(C)N2CCN(C(=O)COc3ccc(Cl)cc3)CC2)nc2ccccc2c1=O [erastin], the relative cell viability came to 0.566.

As to `c1cc(-c2cnn3cc(-c4ccc(OCCN5CCCCC5)cc4)cnc23)ccn1` [Dorsomorphin dihydrochloride] + CCOc1ccccc1-n1c(C(C)N2CCN(C(=O)COc3ccc(Cl)cc3)CC2)nc2ccccc2c1=O [erastin], the relative cell viability was 0.0948.

Take `O=C(O)c1cccnc1Nc1cccc(C(F)(F)F)c1` [Niflumic acid] + CCOc1ccccc1-n1c(C(C)N2CCN(C(=O)COc3ccc(Cl)cc3)CC2)nc2ccccc2c1=O [erastin]: the relative cell viability stood at 0.771.
